# High-throughput results from PubChem.
# An excerpt weighted towards active compounds, which were near 19% of everything screened.
# DT40 TDP1 CPT = DT40-hTDP1 cell growth loss with CPT; chicken DT40 Tdp1-/-;hTDP1 cells + 20 nM CPT, ATP luminescence, 48 h; Potency, µM (doses to about 46.2 µM), most hits filed as inhibitors; 12% of 420,000 active; AID 686979; also: nearly all actives have a fitted effect of over 55% in size
#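 Chicken DT40 Tdp1-/- cells complemented with human TDP1, 400 cells/well, exposed to compounds plus 20 nM camptothecin for at least 48 h at 37 C; viability read as ATP content by CellTiter-Glo luminescence.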
# TDP1 block = inhibitors of human tyrosyl-DNA phosphodiesterase TDP1; Q9NUW8; AID 485290; 0.28% of 350,000 active; Potency, µM (top dose mostly 130 µM), usual class: inhibitors; recombinant TDP1, AlphaScreen DNA substrate cleavage; also: nearly all actives have a fitted effect of over 40% in size
#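 Signal: AlphaScreen proximity between streptavidin donor and anti-FITC acceptor beads on intact substrate. Reaction: Tdp1 1 nM, substrate 15 nM final, 5 min RT after 15 min compound preincubation.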
# RORgamma inh = inhibitors of mouse ROR gamma transcriptional activity; P51450; Drosophila S2 Gal4-RORgamma UAS-luciferase reporter, 20 h; Potency, µM (series often up to 53.6 µM), most hits filed as inhibitors; 5.4% of 310,000 active; AID 2551; also: nearly all actives have a fitted effect of over 60% in size
# Target sequence (P51450 whole entry, looked up, the tested form may be a part): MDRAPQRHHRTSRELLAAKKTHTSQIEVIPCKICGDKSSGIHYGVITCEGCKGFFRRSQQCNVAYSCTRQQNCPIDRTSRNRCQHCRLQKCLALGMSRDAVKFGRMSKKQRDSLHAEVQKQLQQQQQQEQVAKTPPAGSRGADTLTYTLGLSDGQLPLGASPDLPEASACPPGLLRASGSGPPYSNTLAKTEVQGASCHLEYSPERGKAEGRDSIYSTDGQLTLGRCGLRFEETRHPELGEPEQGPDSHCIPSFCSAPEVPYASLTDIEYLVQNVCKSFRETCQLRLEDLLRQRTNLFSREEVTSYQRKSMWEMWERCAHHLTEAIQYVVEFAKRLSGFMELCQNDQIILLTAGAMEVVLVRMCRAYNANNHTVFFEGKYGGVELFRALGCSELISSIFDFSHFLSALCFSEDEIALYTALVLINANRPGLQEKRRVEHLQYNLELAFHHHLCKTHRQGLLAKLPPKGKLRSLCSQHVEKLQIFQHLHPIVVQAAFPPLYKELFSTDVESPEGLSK
#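 Drosophila S2 cells stably expressing Gal4-DBD/mouse RORγ fusion under metallothionein promoter plus UAS-luciferase; compound 1 h, then 700 uM CuSO4 induction for 20 h at ambient temperature; inhibition read as reduced luminescence.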
# Gal4-VP16 FLuc = inhibits Gal4-VP16 luciferase reporter, ROR gamma counter-screen. Drosophila S2 Gal4-VP16 UAS-luciferase, luminescence, 20 h. Potency, µM (top dose mostly 53.6 µM), most hits filed as inhibitors. 3.5% of 310,000 active;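 also: Gal4-VP16 expression switched on by copper sulfate through the metallothionein promoter; nearly all actives have a fitted effect of over 50% in size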
# DT40 TDP1 no CPT = qHTS for Inhibitors of human tyrosyl-DNA phosphodiesterase 1 (TDP1): qHTS in cells in absence of CPT; AID 686978, 2013; Potency, µM (doses to about 46.2 µM), usual class: inhibitors; 15% of 420,000 active; DT40 Tdp1-/- hTDP1 cells, no CPT, ATP luminescence, 48 h; also: nearly all actives have a fitted effect of over 55% in size
#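 No-CPT arm: Tdp1-/-;hTDP1 DT40 cells (400/well) plus compounds, incubated ≥48 hr at 37 °C. Readout CellTiter-Glo luminescence.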
# Hits are given with their value; 0 = inactive; ? = inconclusive; - = no result given; [ ] = dose if it differs, or a comment. Calls follow the shape of the dose curve; as a rule, active = well fitted curve in the direction sought with a large enough effect; inconclusive = small, poorly fitted or top-dose-only effect, or another doubt; inactive = no such curve, though single readings can be large; an effect the other way counts as inactive or inconclusive.
SMILES,DT40 TDP1 CPT,TDP1 block,RORgamma inh,Gal4-VP16 FLuc,DT40 TDP1 no CPT
CC(C)C(=O)Nc1c(C(=O)N2CCN(c3ccccc3F)CC2)oc2ccccc12,10µM,0,-,-,12µM
Cc1occc1C(=O)N/N=C/c1cccnc1,0,0,0,0,0
O=C(C[C@H]1C[C@H](C(=O)N2CCCCC2)[C@@]2(CCc3ccccc3)c3[nH]c4ccc(Cl)cc4c3CCN2C1=O)NCc1cccc(C(F)(F)F)c1,13µM,0,-,-,12µM
CCCCCCCCN1C(=O)[C@H](CC(=O)NCC23CC4CC(CC(C4)C2)C3)C[C@@]2(C(=O)OCC)CCC=C12,0,-,-,-,16µM
CC(C)Oc1ccc(C(=O)Nc2ncn[nH]2)cc1,0,0,?,?,0
COCCCNC(=O)C1CCN(Cc2cc3ccccc3n2Cc2ccccc2C)CC1,?,0,-,-,?
COCCCNC(=O)C[C@H]1C[C@H](C(=O)N2CCCCC2)[C@@]2(CCc3ccccc3)c3[nH]c4ccc(Cl)cc4c3CCN2C1=O,8.2µM,0,-,-,4.6µM
COc1ccc(N2C(=O)CC(c3cc(OC)c(OC)c(OC)c3)CC2=O)cc1,14.6µM,-,0,0,13µM
CC(=O)NC(CC(=O)Nc1ccc2c(c1)OCCO2)c1ccccc1 (stereo not given),0,0,0,0,0
Cc1nc(-c2ccc(S(=O)(=O)NCc3ccc(F)cc3)cc2)co1,0,0,-,-,0
CN(C)c1ccc(C(=O)Nc2sc(Nc3ccccc3)nc2C(N)=O)cc1,?,0,-,-,7.31µM
COc1ccc(C)cc1NC(=O)CNC(c1ccccc1)c1ccccc1,?,-,0,0,?
O=C(NC(=O)c1ccccc1F)OCc1ccc(Cl)cc1Cl,0,0,0,0,0
CCOC(=O)C(=CNc1cc(C)ccc1C)C(=O)OCC,?,0,0,0,16.4µM
COc1ccccc1C(=O)C1CCCN(Cc2ccc(Oc3ncccn3)cc2)C1 (stereo not given),0,0,0,0,?
COc1ccc2c(c1)c(C(C)=O)c(C)n2-c1ccccc1OC,0,-,-,-,?
O=C(NCc1ccco1)c1ccc2c(=O)n(CC3CCCO3)c(=S)[nH]c2c1 (stereo not given),0,0,?,0,0
CCN(CC(=O)NC(C)C)C(=O)c1ccc(Cl)cc1,0,0,0,0,0
CCOc1ccc(S(=O)(=O)Nc2ccc3c(c2)CCCN3S(=O)(=O)c2ccc(C)cc2)cc1,?,0,-,-,18.4µM
COc1cccc(-c2cnc(C(O)c3ccc(Cl)c(Cl)c3)[nH]2)c1 (stereo not given),21µM,-,-,-,?
O=[N+]([O-])c1ccc(Sc2nnnn2-c2ccccc2)nc1,3.3µM,0,3.5µM,?,3.7µM
CC1C(=O)N(Cc2cn(CCC3OCCCO3)nn2)CCS(=O)(=O)N1Cc1ccc(-c2ccc(F)nc2)cc1 (stereo not given),?,-,-,-,13µM
NC(=O)c1ccsc1NC(=O)CSc1n[nH]c(N)n1,0,0,-,-,0
S=c1[nH]nc(-c2ccc(Br)cc2)n1Cc1ccco1,0,0,1.41µM,2.51µM,?
Cc1ccc(C(C)C)c(OCc2nn(CC(=O)c3ccc(OC(F)F)cc3)c3[n+]2CCCCC3)c1,0.581µM,0,0,0,0.581µM
SMILES,DT40 TDP1 CPT,TDP1 block,RORgamma inh,Gal4-VP16 FLuc,DT40 TDP1 no CPT
CCc1ccccc1Nc1ncnc2c1cnn2-c1ccc(Cl)cc1,16µM,0,-,-,?
O=[N+]([O-])c1cc(/C=N/O)ccc1SCc1ccccc1Cl,0,0,0,0,?
Cc1ccc(C(=O)Nc2cccc(C(F)(F)F)c2)cc1NC(=O)c1c[nH]c2cc(C(F)(F)F)ccc2c1=O,5.2µM,0,-,-,?
CCC(CC)C(=O)Nc1c(C(=O)N2CCN(c3ccccc3F)CC2)oc2ccccc12,15µM,0,-,-,10µM
Cc1ccc(Cl)cc1N1CCN(C(=O)c2cnn(C)c2C2CCN(C(=O)OC(C)(C)C)CC2)CC1,6.51µM,0,-,-,5.8µM
O=[N+]([O-])c1ccc(Nc2nc(NCCN3CCOCC3)nc(Nc3ccc(I)cc3)n2)cc1,7.1µM,-,-,-,4.5µM
O=C(NCc1ccc2c(c1)OCO2)c1cc(-c2ccccc2)on1,0,0,0,0,0
CC1CN(S(=O)(=O)c2ccc(C(=O)Nc3sc4c(c3C(N)=O)CCN(C)C4)cc2)CC(C)O1 (stereo not given),-,0,?,0,-
